FLuc modulator – inhibits or activates purified firefly luciferase, miR-21 counter-screen. AID 588342. actives 6.9% (n = 360,000). Potency, µM (titrated, usually from 57.5 µM), for inactives: at the highest dose activity change, negative = inhibition, actives largely listed as inhibitors. P08659. purified FLuc, Km substrates, luminescence inhibition;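 note: plate controls were vehicle for no effect and reference inhibitor for full effect; nearly all actives have a fitted effect of over 55% in size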
Target sequence (P08659 whole entry, looked up): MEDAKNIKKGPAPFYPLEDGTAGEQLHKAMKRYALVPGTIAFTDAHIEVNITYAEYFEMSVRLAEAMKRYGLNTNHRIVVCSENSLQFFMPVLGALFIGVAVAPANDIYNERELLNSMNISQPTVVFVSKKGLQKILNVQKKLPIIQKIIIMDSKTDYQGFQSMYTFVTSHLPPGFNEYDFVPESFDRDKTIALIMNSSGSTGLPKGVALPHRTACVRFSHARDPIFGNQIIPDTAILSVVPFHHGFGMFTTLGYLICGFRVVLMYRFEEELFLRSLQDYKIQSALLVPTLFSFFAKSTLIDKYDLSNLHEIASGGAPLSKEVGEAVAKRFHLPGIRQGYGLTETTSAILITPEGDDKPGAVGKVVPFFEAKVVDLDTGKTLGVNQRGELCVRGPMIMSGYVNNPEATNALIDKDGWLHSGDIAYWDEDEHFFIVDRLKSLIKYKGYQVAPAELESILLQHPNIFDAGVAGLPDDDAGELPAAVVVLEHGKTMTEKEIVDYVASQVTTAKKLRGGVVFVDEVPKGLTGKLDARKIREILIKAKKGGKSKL
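Biochemical qHTS of compounds, final roughly 60 µM downward over six points, against 10 nM purified firefly luciferase using Km concentrations of substrates (10 uM D-luciferin, 10 uM ATP) in Tris acetate pH 7.5 buffer; luminescence output.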
Rab9 promoter act – Rab9 promoter activation | Huh7 Rab9 promoter-luciferase reporter, luminescence, 24 h | Potency, µM (highest dose often 9.22 µM), inactives show at the highest dose activation, negative = inhibition, most hits filed as activators | actives 2.8% (n = 320,000); note: % of control where 0% means no effect; nearly all actives have a fitted effect of over 60% in size
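Steps: seed 1500 Huh7 Rab9-luc cells per well, rest 2 h at 37 °C; add compound in DMSO; incubate 24 h; add luciferase reagent, 10 min ambient; read luminescence.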
SMN2 splice enh – increases expression of the SMN2 splice variant | HEK293 SMN2-luciferase splicing reporter, luminescence, 30-36 h | Potency, µM (series often up to 46.1 µM), for inactives: at the highest dose activity change, positive = activation, actives largely listed as activators | actives 2.8% (n = 210,000); note: % of control where 0% means no effect; nearly all actives have a fitted effect of over 55% in size
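HEK293 cells carry an SMN2 […]–luciferase reporter in which exon 7 inclusion puts luciferase in frame. Cells were plated 10-12 h before compound addition, then incubated 30-36 h at 37C. ONE-Glo luminescence was read; sodium butyrate at 4.5 mM final served as control.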
NPC1 prom act – activators of NPC1 promoter; Potency, µM (highest dose often 9.22 µM), for inactives: at the top dose activation, usual class: activators; AID 485313; actives 2.4% (n = 320,000); Huh7 NPC1 promoter luciferase reporter, 24 h; note: % of control where 0% means no effect; nearly all actives have a fitted effect of over 60% in size
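Cells: Huh7 expressing luciferase under the NPC1 promoter, 1500/well. Seeded 2 h, compound added, incubated 24 h at 37 °C. Luciferase reagent, 10 min ambient, then luminescence.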
ELG1 genotox – induces genotoxicity in HEK293T cells with luciferase-tagged ELG1; HEK293T ELG1-luciferase reporter, luminescence, 16 h; Potency, µM (series often up to 46 µM), for the others: at the top dose activity change, positive = activation, actives largely listed as activators; actives 1.3% (n = 330,000); note: % of control where 0% means no effect; nearly all actives have a fitted effect of over 60% in size
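Luminescence read-out: rising ELG1-luciferase signal, reflecting elevated ELG1 protein under genetic stress, flags genotoxic compounds. Cells were treated for 16 hr at 37 °C before ONE-Glo detection.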
The depositor's hits bear a star; [ ] = dose if it differs, or a comment. Most compounds without a hit are left out; they make up all but 7.5% or so of the library. Calls come from the whole dose curve; as a rule, active = well fitted curve in the direction sought with a large enough effect; inconclusive = small, poorly fitted or top-dose-only effect, or another doubt; inactive = no such curve, though single readings can be large; an effect the other way counts as inactive or inconclusive. Potency is the fitted concentration of half-maximal effect.

What do the screens show for `O=C(Nc1ccc(N2CCCCCC2)cc1)c1ccccc1Cl`?
FLuc modulator: 11µM*; Rab9 promoter act: inconclusive; SMN2 splice enh: 14µM*; NPC1 prom act: 21%; ELG1 genotox: inconclusive

How did Cc1ccsc1/C=N/n1cnnc1 do in these assays?
FLuc modulator: -3%; Rab9 promoter act: -1%; NPC1 prom act: 0%; ELG1 genotox: 0%

Results for Cc1ccccc1NS(=O)(=O)c1ccc(OCC(=O)N2CCCC2)cc1 ?
FLuc modulator: 1%; Rab9 promoter act: 16%; SMN2 splice enh: -1%; NPC1 prom act: 19%; ELG1 genotox: -6%

How did CCn1nc(NC(=O)c2ccncc2)c2cc3ccc(C)cc3nc21 do in these assays?
FLuc modulator: 15µM*; Rab9 promoter act: -2%; SMN2 splice enh: -13%; NPC1 prom act: 4%; ELG1 genotox: -2%

How did Cc1nc2cc(NC(=O)NC(C)(C)C)ccc2n1C do in these assays?
FLuc modulator: inconclusive; Rab9 promoter act: 13%; NPC1 prom act: 14%; ELG1 genotox: 9%

How did COc1cc(OC)cc(C(=O)c2c(C)c(C#N)c3ccccn23)c1 do in these assays?
FLuc modulator: -1%; Rab9 promoter act: -6%; NPC1 prom act: -22%; ELG1 genotox: 5%

How did COc1ccc2c(c1)c(=O)c(S(=O)(=O)c1ccccc1)cn2CC(=O)Nc1ccc(C)c(Cl)c1 do in these assays?
FLuc modulator: 0%; SMN2 splice enh: 13%

How did COc1cccc(OCc2cc(C(=O)N(C)Cc3nc4ccccc4[nH]3)no2)c1 do in these assays?
FLuc modulator: 11µM*; Rab9 promoter act: inconclusive; NPC1 prom act: 3.2µM*; ELG1 genotox: inconclusive

Results for CCOc1ccccc1NC(=O)COC(=O)C12CC3CC(CC(O)(C3)C1)C2 ?
FLuc modulator: 11µM*; Rab9 promoter act: -3%; NPC1 prom act: -1%; ELG1 genotox: -2%

Results for C/C(=N\NC(=O)c1n[nH]c2c1CCC2)c1cccs1 ?
FLuc modulator: 0.6µM*; Rab9 promoter act: inconclusive; NPC1 prom act: inconclusive; ELG1 genotox: inconclusive

How did CCC1=C(OC(=O)N(CC)CC)N2C(=O)OC(=NCCOC)[C@]2(C)[C@H]2C1=CC[C@H]1C(=O)N(CC(=O)OC)C(=O)[C@H]12 do in these assays?
SMN2 splice enh: -2%

What do the screens show for `CCOc1nc(Nc2ccccc2F)nc(OCC)n1`?
FLuc modulator: 2%; Rab9 promoter act: 5%; NPC1 prom act: 2%; ELG1 genotox: -6%

Results for COc1cc(/C=C/c2ccc3cccc(O)c3n2)c(Br)cc1O ?
FLuc modulator: inconclusive; Rab9 promoter act: 3%; NPC1 prom act: -1%; ELG1 genotox: inconclusive

How did O=c1cc(-c2ccccc2)nc2cc(-c3ccc(F)cc3)[nH]n12 do in these assays?
FLuc modulator: inconclusive; SMN2 splice enh: 10%

What do the screens show for `CC(=O)OCCCN1c2ccccc2Nc2nnc(-c3ccccc3)cc21`?
FLuc modulator: 2.4µM*; Rab9 promoter act: 1.6µM*; SMN2 splice enh: 14µM*; NPC1 prom act: 1.8µM*; ELG1 genotox: inconclusive

How did O=S(=O)(c1cccc(C(F)(F)F)c1)n1c(/C=C/c2ccccc2)nc2ccccc21 do in these assays?
FLuc modulator: 12µM*

Results for CCN(CC)C(=O)c1cc(-c2ccc(Br)cc2)on1 ?
FLuc modulator: 9.5µM*; Rab9 promoter act: 3.2µM*; SMN2 splice enh: inconclusive; NPC1 prom act: 2µM*; ELG1 genotox: inconclusive

What do the screens show for `CCCC(NC(C)C(=O)N1C(C(=O)O)CC2CCCCC21)C(=O)OCC` (stereo not given)?
SMN2 splice enh: 7%

How did O=C(Oc1ccccc1/C=C\C(=O)c1cc2ccccc2o1)c1ccccc1 do in these assays?
FLuc modulator: 17µM*; Rab9 promoter act: 3.2µM*; SMN2 splice enh: inconclusive; NPC1 prom act: 4µM*; ELG1 genotox: inconclusive

How did CCOC(=O)C1=NN(c2ccc(Cl)cc2)C(=O)C1 do in these assays?
FLuc modulator: 9.5µM*; Rab9 promoter act: inconclusive; NPC1 prom act: inconclusive; ELG1 genotox: inconclusive

How did CC1(C)C=C(c2ccc(C(=O)O)s2)CC(C)(C)N1 do in these assays?
FLuc modulator: -1%; Rab9 promoter act: -2%; SMN2 splice enh: 0%; NPC1 prom act: 1%; ELG1 genotox: 1%

What do the screens show for `CCOc1ccc(-c2nnc(SCC(=O)O)n2Cc2ccccc2)cc1`?
FLuc modulator: -1%; Rab9 promoter act: 3%; NPC1 prom act: 0%; ELG1 genotox: -1%

What do the screens show for `CC(N)=Nc1ccc([N+](=O)[O-])cc1`?
FLuc modulator: 0%; Rab9 promoter act: 2%; SMN2 splice enh: -8%; NPC1 prom act: -1%; ELG1 genotox: -1%

How did COc1ccc(Nc2cc(C(=O)NCc3ccccc3)c3ccccc3n2)cc1OC do in these assays?
FLuc modulator: -10%; SMN2 splice enh: 1%

What do the screens show for `COc1ccc(OCC(=O)Nc2nc3ccccc3[nH]2)cc1`?
FLuc modulator: 4.8µM*; Rab9 promoter act: inconclusive; SMN2 splice enh: 18%; NPC1 prom act: inconclusive; ELG1 genotox: 21µM*

What do the screens show for `Cc1csc(NC(=O)c2cccn2C)n1`?
FLuc modulator: 8.5µM*; Rab9 promoter act: 2.2µM*; SMN2 splice enh: 16µM*; NPC1 prom act: 3.5µM*; ELG1 genotox: inconclusive

How did O=C(c1ccc2c(c1)OCO2)N1CCN(c2ccccc2)CC1 do in these assays?
FLuc modulator: -3%; Rab9 promoter act: 2%; SMN2 splice enh: -1%; NPC1 prom act: 2%; ELG1 genotox: -2%

Results for COc1cccc(OC)c1C(=O)Nc1cccc(C(=O)Nc2cccc(C(=O)O)c2)c1 ?
FLuc modulator: 9.5µM*; Rab9 promoter act: 7%; NPC1 prom act: 7%; ELG1 genotox: -2%

Results for O=C(CN1C(=O)NC2(CCCc3ccccc32)C1=O)c1ccc(F)c(F)c1 (stereo not given) ?
ELG1 genotox: 5%

How did Cc1ccc([N+](=O)[O-])cc1S(=O)(=O)Nc1cccc(-c2ccc(N3CCOCC3)nn2)c1 do in these assays?
FLuc modulator: 3µM*; Rab9 promoter act: inconclusive; NPC1 prom act: 20%; ELG1 genotox: 9.2µM*

What do the screens show for `COc1ccccc1CC(NC(C)=O)C(=O)NC1CCN(C(=O)Nc2ccccc2F)CC1` (stereo not given)?
FLuc modulator: 2%; Rab9 promoter act: 0%; NPC1 prom act: 2%; ELG1 genotox: -1%

Results for CCCS(=O)(=O)Nc1cccc(-c2ccc3nnc(C)n3n2)c1 ?
FLuc modulator: 1%; Rab9 promoter act: -1%; SMN2 splice enh: 16µM*; NPC1 prom act: -9%; ELG1 genotox: inconclusive

How did Cc1onc(-c2ccccc2Cl)c1C(=O)Nc1nnc(C(C)C)s1 do in these assays?
FLuc modulator: 3%; Rab9 promoter act: -2%; SMN2 splice enh: 8%; NPC1 prom act: -1%; ELG1 genotox: -1%

What do the screens show for `N#CCSc1ncnc2ccccc12`?
FLuc modulator: -4%; Rab9 promoter act: -12%; SMN2 splice enh: -36%; NPC1 prom act: -7%; ELG1 genotox: -16%

Compound activity from PubChem BioAssay.
